We go through 31 compounds from PubChem BioAssay (NCATS).

Values joined by “and” are separate entries in the source; they are usually repeats but may differ in a detail not shown here. Identical values can stand only once. Records with an inconclusive call do not appear. Active and inactive are the calls of the source. The call rests on the fitted dose curve; in most records, active means well fitted cell-killing curve with a large enough effect; inconclusive means small, poorly fitted or top-dose-only effect, or effect the other way; inactive means no such curve, though single readings can be large or run the other way.

Assay [1] in a line: Quantitative High-Throughput drug screen in 47 multiple myeloma cell lines against the NCATS MIPE library collection: PE2_PLB cell viability assay (AID 1919869). Further: nearly all actives have a fitted effect of over 35% in size. The gist of the method:
(§1)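 Readout: median RLU from CellTiter-Glo after 5 min at room temperature. Preceding step was 48 h drug treatment of 500 cells/well at 37 °C, 5% CO2, with DMSO-only and media-only control wells.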

The nature of assay [2]: Quantitative High-Throughput drug screen in 47 multiple myeloma cell lines against the NCATS MIPE library collection: PCM6_Riken cell viability assay (AID 1919870). Further: nearly all actives have a fitted effect of over 30% in size. The gist of the method: as §1
The nature of assay [3]: Quantitative High-Throughput drug screen in 47 multiple myeloma cell lines against the NCATS MIPE library collection: OPM2_DSMZ cell viability assay (AID 1919872). Further: nearly all actives have a fitted effect of over 30% in size. The gist of the method: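 Steps: seed 500 cells per well; pin-transfer MIPE 4.0 library; incubate 48 h at 37C, 5% CO2, humidified; add CellTiter-Glo, 5 min room temperature; read luminescence.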
The nature of assay [4]: Quantitative High-Throughput drug screen in 47 multiple myeloma cell lines against the NCATS MIPE library collection: KMS28BM_JCRB cell viability assay (AID 1919874). Further: nearly all actives have a fitted effect of over 35% in size. In outline:
as §1

A short description of assay [5]: Quantitative High-Throughput drug screen in 47 multiple myeloma cell lines against the NCATS MIPE library collection: KMS11_JCRBsus cell viability assay (AID 1919873). Further: nearly all actives have a fitted effect of over 50% in size. In outline: as §1
A short description of assay [6]: Quantitative High-Throughput drug screen in 47 multiple myeloma cell lines against the NCATS MIPE library collection: RPMI8226_ATCC cell viability assay (AID 1919871). Further: nearly all actives have a fitted effect of over 30% in size. In outline: as §1
Potency means the concentration at half of the fitted maximal effect.

As for `COc1ccc(-c2ccc3c(N4CCOC[C@H]4C)nc(N4CCOC[C@H]4C)nc3n2)cc1CO`, the Potency in assay [1] was 0.0148 µM (active); in assay [2], 0.0166 µM (active); in assay [3] it was 0.0209 µM (active); in assay [4], 0.0083 µM (active).

As to `Cc1c(CCOc2ccc(C(=O)O)cc2)c2cc(Cl)ccc2n1C(c1ccccc1)c1ccccc1`, the Potency result in assay [1], in assay [2] and in assay [5] was “inactive” in each case.

On to `COc1ccc(-c2oc3cc(OC)ccc3c2C(=O)c2ccc(C#N)cc2)cc1`, for which the Potency entry in assay [1], in assay [6], in assay [3] and in assay [5] was “inactive” each time.

Consider `COCCNCCCn1c(C(=O)CF)c(-c2ccc(C)cc2)c2c(N)ncnc21`, for which the Potency in assay [1] is 14.8 µM (active); in assay [2], 10.5 µM (active). Also, in assay [3], the Potency result is “inactive”.

Regarding `O=C(O)CCc1ccc(NCc2cccc(Oc3ccccc3)c2)cc1`, the Potency result in assay [1], in assay [6], in assay [3] and in assay [5] was “inactive” throughout.

Take `O=C(Nc1nc2ccccc2n1CCN1CCOCC1)c1cccc([N+](=O)[O-])c1`: the Potency in assay [1] is 1.05 µM (active); in assay [2], 1.87 µM (active). In addition, the Potency result in assay [3], in assay [5] and in assay [4] was “inactive” each time.

For the compound `CCCn1c(=O)c2[nH]c(C34CC5CC3C[C@@H](C5)C4)nc2n(CCC)c1=O`, the Potency result in assay [1], in assay [3], in assay [5] and in assay [4] was “inactive” throughout. The Potency in assay [6] is 8.33 µM (active).

Take `CN1CCN(CCCN2c3ccccc3Sc3ccc(C(F)(F)F)cc32)CC1`: the Potency in assay [1] was 9.35 µM (active); in assay [2], 1.48 µM (active). Moreover, the Potency result in assay [3], in assay [5] and in assay [4] was “inactive” in each case.

As for `CN(C)c1ccc(C2Nc3ccc4ccccc4c3C3=C2C(=O)CC(C)(C)C3)cc1Br` (centres undefined), the Potency in assay [1] was 5.26 µM (active). For the same compound, the Potency entry in assay [2], in assay [3] and in assay [4] was “inactive” in each case.

As for `Cc1ccc(NC(=O)c2cccc(C(C)(C)C#N)c2)cc1Nc1ccc2ncn(C)c(=O)c2c1`, the Potency was 5.9 µM (active) in assay [1], 16.6 µM (active) in assay [3] and 11.8 µM (active) in assay [5]. The Potency result in assay [2] is “inactive”.

`COc1ccc(COc2cc3oc(=O)c4cc(C(C)O)ccc4c3cc2OC)cc1` (centres undefined): the Potency in assay [1] was 14.8 µM (active); in assay [6], 20.9 µM (active).

Take `CC(C=CC1=C(C)CCCC1(C)C)=CC=CC(C)=CC(=O)O`: the Potency in assay [1] was 16.6 µM (active); in assay [2], 14.8 µM (active) and 18.7 µM (active). In assay [4], the Potency entry was “inactive”.

As to `C[C@H](NC(=O)Cc1cc(F)cc(F)c1)C(=O)N[C@@H]1C(=O)N(C)c2ccccc2-c2ccccc21`, the Potency in assay [1] was 5.9 µM (active); in assay [2] it was 5.26 µM (active). In assay [5], the Potency entry was “inactive”.

Take `O=C1CCC(N2C(=O)c3ccccc3C2=O)C(=O)N1` (centres undefined): the Potency result in assay [1], in assay [2], in assay [3] and in assay [4] was “inactive” throughout.

Consider `CCN(CC)CCCC(C)Nc1nc(C)cc(Nc2ccc3nc(C)cc(N)c3c2)n1` (centres undefined), for which, in assay [1], the Potency was 10.5 µM (active). Moreover, the Potency result in assay [6], in assay [3], in assay [5] and in assay [4] was “inactive” each time.

With `CCCS(=O)(=O)Nc1ccc(F)c(C(=O)c2c[nH]c3ncc(-c4ccc(Cl)cc4)cc23)c1F`, the Potency in assay [1] is 11.8 µM (active); in assay [2], 5.26 µM (active); in assay [5] it was 8.33 µM (active).

With `COc1nc(-c2ccc3c(c2)OCO3)n(-c2ccc(NC(=O)CSc3ccccc3)cc2)n1`, the Potency entry in assay [1], in assay [2], in assay [3] and in assay [5] was “inactive” in each case.

In the case of `NC(=O)C1CCCc2c1[nH]c1ccc(Cl)cc21` (centres undefined), in assay [1], the Potency was 16.6 µM (active). Also, the Potency entry in assay [6], in assay [3] and in assay [5] was “inactive” throughout.

On to `COc1cc2c(cc1OC)CN(CCc1ccc(NC(=O)c3cccc4c(=O)c5cccc(OC)c5[nH]c34)cc1)CC2`, for which the Potency in assay [1] was 20.9 µM (active). Besides, the Potency result in assay [6], in assay [3], in assay [5] and in assay [4] was “inactive” throughout.

With `Cc1cccc(-c2[nH]c(C(C)(C)C)nc2-c2ccc3nccnc3c2)n1`, the Potency was 2.09 µM (active) in assay [1] and 7.43 µM (active) in assay [2]. Further, the Potency entry in assay [3] is “inactive”.

For the compound `CNCc1ccc(-c2[nH]c3cc(F)cc4c3c2CCNC4=O)cc1`, the Potency result in assay [1], in assay [6] and in assay [3] was “inactive” throughout.

As for `O=C(O)[C@@H](c1ccc(OCc2ccc3ccccc3n2)cc1)C1CCCC1`, the Potency result in assay [1], in assay [2] and in assay [3] was “inactive” in each case.

For `CC1(C)Cc2c(-c3ccccc3)c(-c3ccc(Cl)cc3)c(CC(=O)O)n2C1`, the Potency is 20.9 µM (active) in assay [1]; 20.9 µM (active) in assay [2]; 23.5 µM (active) in assay [3]; 18.7 µM (active) in assay [5]; 16.6 µM (active) in assay [4].

On to `COc1ccccc1[C@H](c1cccc2ccccc12)[C@@](C)(C#N)C(=O)N1CCC(c2cccc(C(F)(F)F)c2)CC1`, for which the Potency in assay [1] was 5.9 µM (active); in assay [2], 5.9 µM (active); in assay [3], 8.33 µM (active); in assay [5], 1.05 µM (active); in assay [4] it was 4.18 µM (active).

Consider `N[C@@H]1CONC1=O`, for which the Potency entry in assay [1], in assay [6], in assay [3], in assay [5] and in assay [4] was “inactive” each time.

Consider `CCC(C)n1ncn(-c2ccc(N3CCN(c4ccc(OC[C@H]5CO[C@](Cn6cncn6)(c6ccc(Cl)cc6Cl)O5)cc4)CC3)cc2)c1=O` (some centres undefined), for which the Potency result in assay [1] was “inactive”. Further, the Potency in assay [6] is 3.32 µM (active); in assay [3], 4.69 µM (active); in assay [5], 1.32 µM (active).

Take `CCN(CC)CCCC(C)Nc1ccnc2cc(Cl)ccc12` (centres undefined): the Potency result in assay [1], in assay [6] and in assay [3] was “inactive” each time.

In the case of `Cc1oncc1C(=O)Nc1ccc(C(F)(F)F)cc1`, the Potency result in assay [1], in assay [2] and in assay [3] was “inactive” throughout.

Take `CCn1c(-c2nonc2N)nc2c(C#CC(C)(C)O)ncc(OC[C@H]3CCCNC3)c21`: the Potency in assay [1] is 9.35 µM (active); in assay [2] it was 14.8 µM (active); in assay [5] it was 2.96 µM (active); in assay [4], 0.372 µM (active).

As to `Oc1cccc(-c2nc(N3CCOCC3)c3oc4ncccc4c3n2)c1`, the values for the Potency in assay [1], in assay [2] and in assay [3] were 0.0855 µM (active), 0.54 µM (active) and 0.136 µM (active), respectively.

As for `Cc1ccc(-n2nc(C(C)(C)C)cc2NC(=O)Nc2ccc(OCCN3CCOCC3)c3ccccc23)cc1`, the Potency in assay [1] is 16.6 µM (active); in assay [2] it was 23.5 µM (active). Besides, the Potency entry in assay [3] and in assay [4] was “inactive” throughout.
